TDP1 cell CPT = DT40-hTDP1 cell growth loss with CPT. chicken DT40 Tdp1-/-;hTDP1 cells + 20 nM CPT, ATP luminescence, 48 h. Potency, µM (titrated, usually from 46.2 µM), inactives show top-dose activity change, negative = growth inhibition, hits mostly inhibitors. hit rate 12% among 420,000. AID 686979; note: nearly all actives have a fitted effect of over 55% in size
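Chicken DT40 Tdp1-/- cells stably complemented with human TDP1 were seeded at 400 cells/well in medium containing 20 nM camptothecin, exposed to pin-transferred compounds, and grown at 37 °C for at least 48 hr. Viability was read as ATP luminescence.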
HT1080 IDH1KD tx = kills HT-1080 cells with IDH1 knockdown. HT-1080 IDH1 knockdown viability, ATP luminescence, 48 h. Potency, µM (series often up to 46.1 µM), without a hit: at the top dose activity, negative = toxicity, actives largely listed as cytotoxic. hit rate 2% among 360,000. AID 686971;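 note: 0% = DMSO wells and -100% = cell-free medium wells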
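Cytotoxicity counter-line: IDH1KD HT-1080, 48 h, CellTiter-Glo. Curves classed by r2, magnitude and activity.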
KB-V1 MDR tox = KB-V1 MDR subline cytotoxicity; hit rate 3.4% among 400,000; KB-V1 MDR cells viability, CellTiter-Glo, 72 h; Potency, µM (top dose mostly 46.1 µM), actives largely listed as cytotoxic; note: nearly all actives have a fitted effect of over 60% in size
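Readout: CellTiter-Glo luminescence, 10 min after addition. Cells: KB-V1 MDR subline, 72 h at 37 degrees C with compound. Analysis: corrected, normalized data fitted to concentration-effect curves.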
TDP1 cell noCPT = qHTS for Inhibitors of human tyrosyl-DNA phosphodiesterase 1 (TDP1): qHTS in cells in absence of CPT; DT40 Tdp1-/- hTDP1 cells, no CPT, ATP luminescence, 48 h; Potency, µM (doses to about 46.2 µM), for the others: at the highest dose activity change, negative = growth inhibition, most hits filed as inhibitors; hit rate 15% among 420,000; AID 686978, 2013; note: nearly all actives have a fitted effect of over 55% in size
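Chicken DT40 Tdp1-/- cells complemented with human TDP1, screened without camptothecin (DMSO vehicle only), 400 cells/well. Compounds pin-transferred, cells incubated at 37 °C for at least 48 hr. Growth read as ATP-dependent luminescence (CellTiter-Glo, 30 min at RT).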
KB-3-1 cytotox = KB-3-1 parental cell cytotoxicity; hit rate 1.4% among 400,000; KB-3-1 viability, CellTiter-Glo ATP luminescence, 72 h; AID 1347075; Potency, µM (doses to about 46.1 µM), actives largely listed as cytotoxic; note: nearly all actives have a fitted effect of over 60% in size
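Screening of KB-3-1 cells (DMEM, 10% FBS, phenol-red free) ran from lowest to highest compound concentration; after 72 h at 37 °C viability was read luminescently and curves fitted.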
HT1080-NT tox = kills 2HG-producing HT-1080-NT fibrosarcoma cells | AID 686970 | HT-1080-NT fibrosarcoma viability, CellTiter-Glo ATP luminescence, 48 h | hit rate 1.6% among 360,000 | Potency, µM (highest dose often 46.1 µM), inactives show top-dose activity, negative = less viability, usual class: cytotoxic;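 note: NT is the 2HG producing partner of a matched IDH1 knockdown line; 0% = DMSO-treated cells and -100% = media-only wells without cells; nearly all actives have a fitted effect of over 55% in size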
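Read-out is CellTiter-Glo luminescence after 10 minutes at room temperature, following 48 hours' compound treatment of HT-1080-NT cells (750 cells/well, RPMI, 5% FBS, 37 degrees C).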
The depositor's hits bear a star; [ ] = remark or other dose. This is a sample that favours compounds with a hit; in the whole collection about 19% have one here. Calls come from the whole dose curve; as a rule, active = well fitted curve in the direction sought with a large enough effect; inconclusive = small, poorly fitted or top-dose-only effect, or another doubt; inactive = no such curve, though single readings can be large; an effect the other way counts as inactive or inconclusive. Unless noted, % is set by controls: 0 for no effect and ±100 for the full control effect; potency is the fitted concentration of half-maximal effect.

Screening O=C(c1ccc(S(=O)(=O)c2ccccc2)cc1)N1CCc2ccccc2C1 returned TDP1 cell CPT inconclusive, HT1080 IDH1KD tx -2.2%, KB-V1 MDR tox 18.4µM*, TDP1 cell noCPT inconclusive, KB-3-1 cytotox inactive and HT1080-NT tox -11.5%.
Screening Nc1nonc1-n1nnc(C(=O)N/N=C/c2ccc(OCc3ccc(F)cc3)cc2)c1COc1ccccc1 returned TDP1 cell CPT inconclusive, HT1080 IDH1KD tx inconclusive, KB-V1 MDR tox inactive, TDP1 cell noCPT inconclusive, KB-3-1 cytotox inactive and HT1080-NT tox 18.4µM*.
Screening COc1ccc2cc(CN(CC3CCCO3)C(=O)Nc3ccccc3OC)c(=O)[nH]c2c1 (configuration not stated) returned TDP1 cell CPT 4.11µM*, HT1080 IDH1KD tx 2.31µM*, KB-V1 MDR tox 11.6µM*, TDP1 cell noCPT 4.61µM*, KB-3-1 cytotox 5.17µM* and HT1080-NT tox 2.59µM*.
For Cc1ccc(NC(=O)CSCC(=O)N=c2sccn2C)cc1 the results were TDP1 cell CPT -20.4%, HT1080 IDH1KD tx 14.5%, KB-V1 MDR tox inactive, TDP1 cell noCPT inconclusive, KB-3-1 cytotox inactive and HT1080-NT tox 7.8%.
`CC(C)(C)c1ccccc1NC(=O)N1CCNC(=O)C1CC(=O)Nc1ccc(F)cc1` (configuration not stated) gave TDP1 cell CPT 11.1%, HT1080 IDH1KD tx -1.7%, KB-V1 MDR tox inactive, TDP1 cell noCPT -14.1%, KB-3-1 cytotox inactive and HT1080-NT tox 2.4%.
COc1cc2c(cc1OC)C(c1ccccc1)N(C(=O)CCl)CC2 (configuration not stated) was read as TDP1 cell CPT 3.26µM*, HT1080 IDH1KD tx inconclusive, KB-V1 MDR tox 9.2µM*, TDP1 cell noCPT 2.91µM*, KB-3-1 cytotox 4.11µM* and HT1080-NT tox inconclusive.
Screening COc1ccc(NC(=O)c2cc([N+](=O)[O-])ccc2N2CCCCC2)cc1 returned TDP1 cell CPT 20.6µM*, HT1080 IDH1KD tx -20.3%, KB-V1 MDR tox inconclusive, TDP1 cell noCPT 20.6µM*, KB-3-1 cytotox inconclusive and HT1080-NT tox -18.1%.
For CCOC(=O)CSCC(=O)Nc1c(C(=O)C2CC2)oc2ccccc12 the results were TDP1 cell CPT -0.4%, HT1080 IDH1KD tx 14.0%[9.24 µM], KB-V1 MDR tox inactive, TDP1 cell noCPT 2.5%, KB-3-1 cytotox inactive and HT1080-NT tox 11.1%.
CC(=O)C1=C(C)NC(SCC(=O)c2ccc(Cl)cc2)=C(C#N)C1CC(C)C (configuration not stated) was read as TDP1 cell CPT -23.3%, HT1080 IDH1KD tx 6.2%, KB-V1 MDR tox 20.6µM*, TDP1 cell noCPT inconclusive, KB-3-1 cytotox inactive and HT1080-NT tox 20.6%.
`COc1cc(Cl)ccc1OCc1cc(C(=O)NCC(C)(C)N2CCOCC2)no1` gave TDP1 cell CPT -25.2%, HT1080 IDH1KD tx -3.3%, KB-V1 MDR tox inactive, TDP1 cell noCPT -10.3%, KB-3-1 cytotox inactive and HT1080-NT tox -0.2%.
`Cc1ccc(NC(=O)c2cc(-c3ccccc3)n[nH]2)cc1` gave TDP1 cell CPT -11.6%, HT1080 IDH1KD tx 2.4%, KB-V1 MDR tox inconclusive, TDP1 cell noCPT 15.1%, KB-3-1 cytotox inactive and HT1080-NT tox 0.7%.
For CC(C)c1ccc(OCC(=O)NC2CCCC2)cc1 the results were TDP1 cell CPT 2.0%, HT1080 IDH1KD tx 15.1%, KB-V1 MDR tox inactive, TDP1 cell noCPT 16.4%, KB-3-1 cytotox inactive and HT1080-NT tox 25.8%.
`COc1ccc2c(c1)[nH]c1c(=O)n(/N=C/c3ccc(OC)c(CN4CCCC4)c3)cnc12` gave TDP1 cell CPT inconclusive, HT1080 IDH1KD tx -23.7%, KB-V1 MDR tox inactive, TDP1 cell noCPT inconclusive, KB-3-1 cytotox inactive and HT1080-NT tox -24.4%.
`O=C(Nc1ccccc1C(=O)N1CCCCC1)c1nsc2ccccc12` gave TDP1 cell CPT inconclusive, KB-V1 MDR tox inactive, TDP1 cell noCPT inconclusive and KB-3-1 cytotox inactive.
For COc1ccc(C(=O)CSc2nc3ccc([N+](=O)[O-])cc3[nH]2)cc1 the results were TDP1 cell CPT inconclusive, HT1080 IDH1KD tx 0.0%, KB-V1 MDR tox inactive, TDP1 cell noCPT 16.4µM*, KB-3-1 cytotox inactive and HT1080-NT tox 1.7%.
Screening COC(=O)c1sc(NC(=O)c2c(OC)cccc2OC)c(C#N)c1C returned TDP1 cell CPT -13.5%, HT1080 IDH1KD tx -11.6%, KB-V1 MDR tox inactive, TDP1 cell noCPT -22.6%, KB-3-1 cytotox inactive and HT1080-NT tox -5.3%.
Screening COc1ccc(Oc2ccc(N/C=C3\CCCC3=O)cc2)cc1 returned TDP1 cell CPT inconclusive, HT1080 IDH1KD tx -6.2%, KB-V1 MDR tox inactive, TDP1 cell noCPT 25.9µM*, KB-3-1 cytotox inactive and HT1080-NT tox -3.7%.
Screening Cc1ccc(NC(=O)C2CCCN2S(=O)(=O)c2ccc3nc(-c4ccccc4)[nH]c3c2)cc1C (configuration not stated) returned TDP1 cell CPT inconclusive and TDP1 cell noCPT 23.1µM*.
Screening COc1ccc(NC(=O)c2oc3ccccc3c2NC(=O)C2CC2)cc1 returned TDP1 cell CPT inconclusive, HT1080 IDH1KD tx -23.6%, KB-V1 MDR tox 10.3µM*, TDP1 cell noCPT inconclusive, KB-3-1 cytotox inactive and HT1080-NT tox 5.8%.
Screening CC(=O)C1=C(c2ccc(F)cc2)N(C(C)=O)n2c(nnc2C2CCCCC2)S1 returned TDP1 cell CPT inconclusive and TDP1 cell noCPT 23.1µM*.
COC(=O)c1sc(-c2cccs2)cc1NC(=O)/C=C/C(=O)O was read as TDP1 cell CPT inconclusive, HT1080 IDH1KD tx inconclusive, KB-V1 MDR tox inactive, TDP1 cell noCPT 14.6µM*, KB-3-1 cytotox inconclusive and HT1080-NT tox inconclusive.
For O=C1NC[C@H](CCCCN2CCN(CCc3ccccc3)C(=O)C2=O)N(Cc2ccccc2)C1=O the results were TDP1 cell CPT 1.1%, HT1080 IDH1KD tx 12.9%, KB-V1 MDR tox inactive, TDP1 cell noCPT 0.1%, KB-3-1 cytotox inactive and HT1080-NT tox 4.8%.
Screening COc1cc(OC)c2c(-c3cccc(/C=C/c4ccc(F)cc4)c3)cc(=O)oc2c1 returned TDP1 cell CPT 20.6µM*, HT1080 IDH1KD tx -9.3%, KB-V1 MDR tox inactive, TDP1 cell noCPT 18.4µM*, KB-3-1 cytotox inactive and HT1080-NT tox -0.9%.
`C=C1NN(Cc2ccccc2)C(=O)N1c1ccc(OCc2ccccc2)cc1` gave TDP1 cell CPT 11.2µM*, KB-V1 MDR tox inactive, TDP1 cell noCPT 11.2µM* and KB-3-1 cytotox inactive.
For CCCCCCNC(=O)Nc1nnc(-c2ccncc2)s1 the results were KB-V1 MDR tox inactive and KB-3-1 cytotox inconclusive.
For O=C(Nc1ccc(Br)cc1)C1CCN(C(=O)c2ccc(F)cc2)CC1 the results were TDP1 cell CPT inconclusive, HT1080 IDH1KD tx -20.9%, KB-V1 MDR tox inactive, TDP1 cell noCPT inconclusive, KB-3-1 cytotox inactive and HT1080-NT tox -23.0%.
CN(C)c1ccc(-c2cncnc2NCc2ccccc2)cc1 was read as TDP1 cell CPT -29.7% and TDP1 cell noCPT -26.0%.
